36 molecules from PubChem BioAssay can be followed below.

This assay can be described thus: probe aNog binding to arrayed compounds – biochemical, biotinylated probe, 635/667 nm fluorescence, primary screen (AID 1115).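 Also: probe is biotinylated aNog protein used at 0.15 µg/mL for 1 h at 4 C; z-score combines 667 nm fluorescence of each spot with its signal to noise.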 The note with it: small-molecule microarray, higher = more signal.
The molecule `CCOC(=O)[C@H](Cc1ccccc1)NC(=O)CCC1CC(OC(=O)NCCc2ccc(F)cc2)CC2(CCCC(COC(=O)NCc3cccc(C(F)(F)F)c3)O2)O1` (stereo partly specified) had a composite z-score of 0.0498.

In the case of `C[C@H]1CC[C@@H](C(=O)O)N[C@@H]1c1ccc(C#Cc2ccccc2)cc1`, the composite z-score was -0.256.

In the case of `C[C@H]1CC[C@H]2C(=O)OC(COc3ccc(C(C)(C)C)cc3)CN2[C@@H]1c1ccc(Br)cc1` (stereo partly specified), the composite z-score was -0.111.

Consider `OC[C@H]1O[C@H](C#Cc2ccccc2)C=C[C@@H]1O`, for which the composite z-score was -0.0125.

In the case of `CC(C)(C)N1C(=O)[C@H]2[C@H]3[C@H](O)[C@H](O)CC(=NOC[C@@H](O)COCc4ccco4)[C@@H]3CC[C@H]2C1=O`, the composite z-score was -0.0733.

Take `COC(=O)[C@H](C)NC(=O)CCC1CC(OC(=O)NCc2ccc3c(c2)OCO3)CC2(CCCC(COC(=O)NCc3ccccc3)O2)O1` (stereo partly specified): the composite z-score is -0.258.

As for `O=C1[C@H]2[C@H]3[C@H](O)[C@H](O)CC(=NOC[C@@H](O)COCc4ccco4)[C@@H]3CC[C@H]2C(=O)N1Cc1ccccc1`, the composite z-score is -0.529.

With `COc1ccc(COC(=O)NN=C2C[C@@H](O)[C@@H](O)[C@@H]3[C@@H]4C(=O)N(C5CCCCC5)C(=O)[C@@H]4CC[C@@H]23)cc1`, the composite z-score is -0.261.

On to `CC(=O)OC[C@H]1O[C@@H](ON=C(C)CCN2CCCCc3nc(C)c(C)cc32)[C@H](OC(C)=O)[C@@H](OC(C)=O)[C@@H]1OC(C)=O`, for which the composite z-score is -0.0129.

With `CCOC(=O)[C@H](CC(C)C)NC(=O)CCC1CC(OC(=O)NCc2ccc3c(c2)OCO3)CC2(CCCC(COC(=O)NCCOC)O2)O1` (stereo partly specified), the composite z-score is -0.0615.

On to `CO[C@H]1COC(=O)[C@H](C)COC(=O)[C@@H](OCc2ccccc2)C=C[C@@H]1C`, for which the composite z-score was -0.379.

On to `CCOC(=O)[C@H](Cc1ccccc1)NC(=O)CCC1CC(OC(=O)NCc2cccc3ccccc23)CC2(CCCC(COC(=O)NCCOc3ccccc3)O2)O1` (stereo partly specified), for which the composite z-score is -0.347.

For `CCc1cc2c(nc1CC)CCN(CCC(C)=NOC[C@@H](C)[C@H](OCc1ccccc1)C(C)C)C2`, the composite z-score is -0.411.

On to `O=C1CCCC=C1C(O)C1CCCCC1` (stereo unspecified), for which the composite z-score was -0.134.

The molecule `CC(C)=CCCC(C)=CCON=C1C[C@@H](O)[C@@H](O)[C@@H]2[C@@H]3C(=O)N(Cc4ccc5c(c4)OCO5)C(=O)[C@@H]3CC[C@@H]12` came in with a composite z-score of 0.824.

As for `CC(C)=CCCC(C)=CCON=C1[C@H]2CCn3c(=O)n(-c4ccccc4)c(=O)n3[C@H]2[C@H](O)[C@@H]2O[C@H]12`, the composite z-score is -0.061.

With `C=CCOCC1CN2[C@@H](CC[C@@H](C)[C@@H]2c2ccc(Br)cc2)C(=O)O1` (stereo partly specified), the composite z-score was -0.196.

Regarding `CCCC[C@H]1CN2[C@@H](CC[C@@H](C)[C@@H]2c2ccc(Br)cc2)C(=O)O1`, the composite z-score is -0.188.

Consider `CC(C)CON=C1[C@H]2CCn3c(=O)n(C)c(=O)n3[C@H]2[C@H](O)[C@@H]2O[C@H]12`, for which the composite z-score was -0.232.

As to `O=C1C=C[C@@H](O)[C@@H]2[C@@H]3C(=O)N(c4cccc(Oc5ccccc5)c4)C(=O)[C@@H]3CC[C@@H]12`, the composite z-score is -0.381.

`Cc1cc(C)c(-c2cc([C@H](C)ON=C[C@@H](C)[C@H](OCc3ccccc3)C(C)C)on2)c(C)c1`: the composite z-score is -0.168.

As to `C[C@@H]1C=CCC(=O)OC[C@H](C)C(=O)N[C@@H](Cc2ccccc2)C(=O)OC1`, the composite z-score is -0.17.

As for `CCOC(=O)NN=C1C[C@@H](O)[C@@H](O)[C@@H]2[C@@H]3C(=O)N(C[C@@H]4CCCO4)C(=O)[C@@H]3CC[C@H]12`, the composite z-score is -0.166.

As to `COc1ccc(-c2cnnc(CCCn3ccnc3-c3ccccc3)n2)cc1`, the composite z-score is -0.395.

The molecule `CCOC(=O)[C@H](Cc1ccccc1)NC(=O)CCC1CC(OC(=O)NCc2ccc3c(c2)OCO3)CC2(CCCC(COC(=O)NCCc3ccc(Cl)cc3)O2)O1` (stereo partly specified) registered a composite z-score of 0.0308.

For `CCO[C@H](c1cc(OC)cc([N+](=O)[O-])c1OC)[C@H](C)[C@@H](OC)[C@H](C)C=CCC(=O)OC`, the composite z-score is -0.445.

In the case of `CCN(CC)CC(O)CN1CCCCc2nc(C)c(C)cc21` (stereo unspecified), the composite z-score is -0.0137.

Regarding `O=C1CCCC=C1C(O)c1ccc([N+](=O)[O-])cc1` (stereo unspecified), the composite z-score is -0.489.

Consider `CCOC(=O)[C@H](Cc1ccccc1)NC(=O)CCC1CC(OC(=O)NCCc2ccc(F)cc2)CC2(CCCC(COC(=O)NCCOc3ccccc3)O2)O1` (stereo partly specified), for which the composite z-score is -0.28.

In turn, `COC(=O)[C@H](Cc1ccccc1)NC(=O)[C@@H](C)CO` showed a composite z-score of 0.376.

For `CCOC(=O)CCN1C(=O)[C@H]2[C@H]3[C@H](O)[C@H](O)CC(=NOCC=C(C)CCC=C(C)C)[C@H]3CC[C@H]2C1=O`, the composite z-score was -0.1.

As for `O=C1[C@H]2[C@H]3[C@H](O)[C@H](O)CC(=NO[C@@H]4O[C@H](CO)[C@@H](O)[C@H](O)[C@H]4O)[C@H]3CC[C@H]2C(=O)N1c1ccc(F)cc1F`, the composite z-score was -0.273.

In turn, `O=C1[C@H]2[C@H]3[C@H](O)[C@H](O)CC(=NOCc4ccccc4)[C@@H]3CC[C@H]2C(=O)N1c1cccc(Oc2ccccc2)c1` had a composite z-score of 0.0051.

Take `O=C1C2=CC[C@H]3C(=O)N(C[C@@H]4CCCO4)C(=O)[C@H]3[C@H]2[C@H](O)[C@@H]2O[C@H]12`: the composite z-score was -0.158.

Consider `CCOC(=O)[C@H](CC(C)C)NC(=O)CCC1CC(OC(=O)NCc2ccc3c(c2)OCO3)CC2(CCCC(COC(=O)NCc3ccccc3)O2)O1` (stereo partly specified), for which the composite z-score is -0.074.

In turn, `CON=C(C)CCN1CCCc2nc(C)c(C)cc21` gave a composite z-score of 0.177.
